Measurements from article PMC10668032, “Altered binding affinity of SIX1-Q177R correlates with enhanced WNT5A and WNT pathway effector expression in Wilms tumor”.
Over roughly 33,000 sequences, “e-score” has its median near -0.05; the highest 2% begin near 0.38. For the sample, the highest values were picked, then their nearest neighbours and some sequences at random.

biological target: T1, SIX1-Q177R homeodomain (human, UniProt Q15475 108-198, Q177R); assay: universal protein binding microarray; Universal all-10-mer PBM (8x60K, AMADID 030236), 300 nM GST-tagged protein, Alexa Fluor 488 anti-GST; buffer, salt, pH and temperature not stated (as in Berger); high values mean tight binding; conditions: protein: ivt; tags: N-terminal GST; dsDNA, one strand shown
T1 sequence: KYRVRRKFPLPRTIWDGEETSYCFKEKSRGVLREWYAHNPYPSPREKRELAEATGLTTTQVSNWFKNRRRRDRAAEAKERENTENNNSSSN
Procedure, shortened: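 Homeodomains fused to GST were made by in vitro transcription/translation and measured by anti-GST western blot with a recombinant GST standard curve. At 300 nM final concentration, they were applied in duplicate to universal 'all 10-mer' protein binding microarrays (8×60K format).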

Sequence | binding signal [E-score]
CACACCCA | 0.382 ± 0.038
CGTACCCC | 0.24 ± 0.0402
CGTGTTGC | 0.333 ± 0.0224
ATGTTACA | 0.177 ± 0.00778
GCACACGA | 0.214 ± 0.0114
CCAGTAAC | 0.161 ± 0.0301
AACCCCCG | 0.244 ± 0.0392
ACACGACT | 0.411 ± 0.00971
GGTATCCA | 0.3692 ± 0.00211
AGGTATCC | 0.344 ± 0.00693
GGGGTAAC | 0.293 ± 0.0173
AGATACAC | 0.424 ± 0.0151
ACCCTAAC | 0.154 ± 0.00793
AGTAACAC | 0.424 ± 0.0116
AAGTGTGT | 0.215 ± 0.00375
AATACCCC | 0.185 ± 0.00616
ACGAGCAC | 0.226
ACTATGCG | 0.17 ± 0.0186
AGTGTAGG | 0.411 ± 0.00742
GGGAGTAA | 0.225 ± 0.0261
GCGAGTAC | 0.175 ± 0.00781
GAGTGTTA | 0.407 ± 0.0179
CAGTCACA | 0.1706 ± 0.000283
GTGTATTA | 0.401 ± 0.0189
ATTCACTC | 0.151 ± 0.0349

Sequence | binding signal [E-score]
GACGATAC | 0.205 ± 0.0214
CGGAGTTA | 0.253 ± 0.0116
CCCCCTCA | 0.223 ± 0.0246
GTGTTCTA | 0.392 ± 0.00814
TGTAAACA | 0.262 ± 0.00791
ATACTCCC | 0.162 ± 0.0435
ACACTGCT | 0.339 ± 0.0327
CCGCAACA | 0.17 ± 0.0293
AACTCCGG | 0.161 ± 0.0108
CGCGTGTC | 0.414 ± 0.00637
AGCGACAC | 0.465 ± 0.00955
AATTGCAC | 0.151 ± 0.0498
AATATACA | 0.18 ± 0.0323
GGATACAA | 0.161 ± 0.00762
ACCACTGG | 0.153 ± 0.00392
GGTAAACA | 0.188 ± 0.00443
CCAGCACC | 0.153 ± 0.0163
CCTACACC | 0.4819 ± 0.00223
AAGGACAC | 0.40482 ± 0.000361
CCCACGGA | 0.161 ± 0.00447
GACACTCA | 0.422 ± 0.00429
CAAGGGTG | 0.252 ± 0.0109
AGCTCGTG | 0.244 ± 0.0101
CTGGGGTA | 0.194 ± 0.0256
CACTCCTC | 0.201 ± 0.00344

Sequence | binding signal [E-score]
CACCAAAC | 0.283 ± 0.0195
CACTCACA | 0.228 ± 0.0123
ACTTAATG | 0.219 ± 0.0268
GTACACCA | 0.4849 ± 0.00112
GTAGTGAC | 0.26 ± 0.0183
ACACGTGT | 0.4552 ± 0.00158
ACACGTAT | 0.388 ± 0.00574
CACGCTGG | 0.159 ± 0.00563
GCGTCCTA | 0.168 ± 0.0119
ATATATAC | 0.154 ± 0.00578
CCGTACCC | 0.1577 ± 0.00155
CACTACAA | 0.236 ± 0.0147
GGGATGTA | 0.159 ± 0.0364
ATGTACAC | 0.435 ± 0.00667
CACTACTC | 0.21 ± 0.00852
CCCCCAAG | 0.227 ± 0.0377
GTGTTCAA | 0.3855 ± 0.00337
TACACCGA | 0.4853 ± 0.00441
CCACTTCC | 0.16 ± 0.0569
GTATCATA | 0.29 ± 0.00996
ATGTGGTG | 0.271 ± 0.0248
CTAAACAC | 0.364 ± 0.00812
ATCCCCAC | 0.211 ± 0.0453
CTATTACA | 0.215 ± 0.023
ATACCAAC | 0.163 ± 0.00749

Sequence | binding signal [E-score]
CTACCACA | 0.154 ± 0.0418
CACGAACA | 0.25 ± 0.0125
ACACCTAA | 0.4446 ± 0.00441
TCTAGACA | 0.155 ± 0.0039
CACGGCTG | 0.201 ± 0.0155
CACGCAGG | 0.264 ± 0.016
CTCGAGTA | 0.164 ± 0.00196
ACTATATC | 0.178 ± 0.0197
GATGTGTA | 0.19 ± 0.00781
ACCACGCA | 0.24 ± 0.0201
ATCGAGGG | 0.167 ± 0.00486
ACACGAGA | 0.352 ± 0.0163
AGTGTAAT | 0.413 ± 0.0369
CTTTTACA | 0.17 ± 0.0837
CACCTACA | 0.41 ± 0.00505
CCCCGCAA | 0.17 ± 0.00535
ATAGGTAC | 0.166 ± 0.021
CCCCGACG | 0.162 ± 0.0371
CCACACGC | 0.282 ± 0.0206
GAGTCATA | 0.184 ± 0.0258
CTTAGGGA | 0.151 ± 0.0622
AGTGTCTG | 0.302 ± 0.0115
ACCCCAGG | 0.249 ± 0.0168
CCCTGCAG | 0.185 ± 0.0216
ACCCTTAA | 0.175 ± 0.0783

Sequence | binding signal [E-score]
ACCGGAGT | 0.25 ± 0.0191
CCCCCCGA | 0.314 ± 0.0156
CTGGTACA | 0.21 ± 0.0391
ACCCGGTA | 0.236 ± 0.00419
AATAGCAC | 0.202 ± 0.00634
CACTTGCC | 0.227 ± 0.036
GGTGCACC | 0.353 ± 0.00627
CGGTGCAC | 0.296 ± 0.017
ACACTCCC | 0.404 ± 0.00738
ACTCCCTC | 0.156 ± 0.0128
CAAGCGTG | 0.165 ± 0.0253
ACCTCGGA | 0.175 ± 0.0387
ACACATAC | 0.18 ± 0.0765
AGGAGGTG | 0.2857 ± 0.000318
AAACACGG | 0.3488 ± 0.00234
ATGAGGGG | 0.195 ± 0.0319
GAACCCAC | 0.19 ± 0.0124
CACTAAGA | 0.17 ± 0.0243
GATAATAC | 0.1568 ± 0.000269
ACCCAGGC | 0.162 ± 0.0568
ACAACACT | 0.35 ± 0.00607
AAGTAGTG | 0.27 ± 0.0294
CACCACTG | 0.342 ± 0.00325
ACTCCTGA | 0.206 ± 0.00412
CTGTGTCA | 0.256 ± 0.066

Sequence | binding signal [E-score]
AACACACA | 0.262 ± 0.0517
CACTCGAC | 0.211 ± 0.00795
CACGCCGG | 0.287 ± 0.0131
AGAACCCC | 0.182 ± 0.0559
ACACCTCG | 0.453 ± 0.00735
ACCTATAA | 0.177 ± 0.008
AACACCAC | 0.4833 ± 0.00244
ACTCCCGA | 0.172 ± 0.0235
CTATTTAC | 0.1742 ± 0.000191
AAACACCT | 0.419 ± 0.00791
ACACCAAG | 0.455 ± 0.0109
TAATCACA | 0.213 ± 0.0222
CCTGGGTA | 0.164 ± 0.00425
ACACCGCT | 0.4659 ± 0.00251
GTATGATA | 0.18 ± 0.0375
AACGAGTG | 0.189 ± 0.0329
ACACGGTA | 0.385 ± 0.0298
AGTAGGGG | 0.196 ± 0.0406
CGGGGTAA | 0.235 ± 0.0071
GTGTAGGA | 0.4 ± 0.00559
GCAACCCC | 0.184 ± 0.013
GCACCGCC | 0.265 ± 0.00467
GAGGTGTA | 0.466 ± 0.00775
CACTCTCC | 0.192 ± 0.0425
CCGTGTCG | 0.441 ± 0.0221

Sequence | binding signal [E-score]
ACCCAGTA | 0.175 ± 0.0267
AAGCTACA | 0.178 ± 0.0271
ATCCGACC | 0.153 ± 0.0521
ACACCGTC | 0.4594 ± 0.0011
TAGTAGCA | 0.159 ± 0.00204
CCTTGTAA | 0.244 ± 0.024
GGTCACAC | 0.384 ± 0.0098
GGAACCCA | 0.181 ± 0.0136
CCCGAACA | 0.1699 ± 0.00103
CACCCTGG | 0.315 ± 0.016
ACCCCTTC | 0.2425 ± 0.00198
CTCAACAC | 0.393 ± 0.0141
CCCCGGAG | 0.261 ± 0.00517
AGACGGTG | 0.23 ± 0.0191
TAGTGTGA | 0.258 ± 0.0135
GTAGAGTA | 0.2533 ± 0.000997
ACACCTGG | 0.448 ± 0.00897
ATGTGTAG | 0.183 ± 0.0469
CGTAGGTA | 0.209 ± 0.00643
CACCGTCC | 0.276 ± 0.00535
CCACCCCG | 0.246 ± 0.0156
ACGTGTTG | 0.346 ± 0.00562
CCGAGTCA | 0.157 ± 0.00701
CCCCTCAG | 0.251 ± 0.0116
